Data as given in the supplement of paper PMC10105736.
Values without a mark were called inactive.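 How the source made its calls: active = MAPPIT score above the 99th percentile of random reference set scores in the same batch; inactive = at or below it.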

Key:
Assay in all cases: MAPPIT interaction score (arbitrary units); higher = stronger binary interaction signal, active = hit call of the paper
Dpm3 = conditions: MAPPIT configuration: N-C; pair source set: screen_3
Drat = conditions: MAPPIT configuration: N-N; pair source set: RRS
Dysb = conditions: pair source set: Lit-BM-16
E(spl)m4-BFM = conditions: MAPPIT configuration: N-C; pair source set: RRS
E(z) = conditions: pair source set: Lit-BM-16
EMC2B = conditions: MAPPIT configuration: N-C; pair source set: Lit-BM-16
Eato = conditions: MAPPIT configuration: N-N; pair source set: Lit-BS-16
eIF3m = conditions: pair source set: Lit-BM-16
pnr = conditions: MAPPIT configuration: N-N; pair source set: DPIM
Eglp4 = conditions: MAPPIT configuration: N-C; pair source set: screen_3
Faf2 = conditions: MAPPIT configuration: N-C; pair source set: screen_4
RIC-3 = conditions: MAPPIT configuration: N-C; pair source set: screen_4
Elal = conditions: MAPPIT configuration: N-N; pair source set: Finley_Y2H
EndoB = conditions: MAPPIT configuration: N-N; pair source set: screen_2
Fatp3 = conditions: MAPPIT configuration: N-N; pair source set: Curagen_low_conf
Fer1HCH = conditions: MAPPIT configuration: N-N; pair source set: Curagen_low_conf
mino = conditions: MAPPIT configuration: N-N; pair source set: Lit-BS-16
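Further: HEK293T cells with Epo stimulation, STAT-responsive firefly luciferase reporter, fold induction versus unstimulated cells divided by the larger fold induction of two negative controls lacking either bait or prey.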

B1: BomBc1 (protein)
chain: MKCLILSFAIFVVLASQATAGNVIIGGVCQDCSPPVAENVVVGGQSYRTGRPGQGTVYINSPGAYLGALDGPIRRTGAGGGGGGGAQYPDGYSGRLPGGTYLHNKDCVGCSISGGGD
MAPPIT interaction score (Dpm3): 0.481

B2: Obp84a (protein)
chain: MYSALVRACAVIAFLILSPNCARALQDHAKDNGDIFIINYDSFDGDVDDISTTTSAPREADYVDFDEVNRNCNASFITSMTNVLQFNNTGDLPDDKDKVTSMCYFHCFFEKSGLMTDYKLNTDLVRKYVWPATGDSVEACEAEGKDETNACMRGYAIVKCVFTRALTDARNKPTV
MAPPIT interaction score (Drat): 0.229

B3: Snapin (protein)
chain: MDSDSTVTSLEENTENFCTNPTRDILAEGITNLFKPTIERLDERVASTIQLQAELRGQLDALAAQLRDIEKAQSQIPEFADKVKELLNVKHKVTVISNVLVTSQERLTGLHKLIEKEQRRRQALLDSALSTNIS
MAPPIT interaction score (Dysb; MAPPIT configuration: N-C): -2.54
MAPPIT interaction score (Dysb; MAPPIT configuration: N-N): 0.529

B4: RFeSP (protein)
chain: MMNAVSRAYVRGGAQVLSTGLKASGVAVNSMANRQAHTDLQVPDFSAYRRESVKDSRRRNDTAEERKAFSYLMVGAGAVGGAYAAKGLVNTFIGSMSASAEVLAMAKIEIKLSDIPEGKSVTFKWRGKPLFIRHRTAAEIETERNVPTSTLRDPEADDQRVIKPEWLVVIGVCTHLGCVPIANAGDWGGYYCPCHGSHYDASGRIRKGPAPLNLEVPTHEFPNEGLLVVG
MAPPIT interaction score (E(spl)m4-BFM): 0.917

B5: pho (protein)
chain: MAYERFGIILQSEQYDEDIGNTKVNQKMNEGNHYDLHRKNAFDRIIHSESKKGDNVINYNIHENDKIKAADNIFSSKLKMNPNMSYEMNINCFKNIGYGENQETSKVLTNSLSNNDINTEESGVVDKNSPFLTLGTTILNSNGKSRRWEQKLVHIKTMEGEFSVTMWASGISDDEYSGSDQIVGASDLLKGKEEFGIDGFTSQQNKEYQKMESKFTNAQTLEMPHPISSVQIMDHLIKERGNLSQENNISERILSKTTLSFEEPILLPDSSSIELVNETAAMTINNHRTLSNHTGNTGDLHALPSSVPFRIGLHEGQVNDCLSTISQSTHQDNTDSTGCGEMNLSEVTVSYTNDKKIACPHKGCNKHFRDSSAMRKHLHTHGPRVHVCAECGKAFVESSKLKRHQLVHTGEKPFQCTFEGCGKRFSLDFNLRTHVRIHTGDRPFVCPFDACNKKFAQSTNLKSHILTHAKAKRNTSISGKSGCSNAESNSQSEDTSANYVKVELQDSVTENHVPFVVYAD
MAPPIT interaction score (E(z); MAPPIT configuration: N-C): 0.498
MAPPIT interaction score (E(z); MAPPIT configuration: N-N): 0.583

B6: Pcl (protein)
chain: MMNNHFHLQHDHPPQNVAHPFMQQPSTAVPSAPPATYGYLAQPAGQQPQWMTTTYQILPPSVGPATVAKRYYATTGPQTTHPTHPSTIQITNSFAQQSTPPKQQAATSCSPFKANNIRIISTAPSVYSLNKPPQEAHSTYAPVQSYYLPSGGGQTAGQINLLAASGTGKQLQPPPLVPVTNSTSPPSTVVLDRINICINNHYTETPTSLSSSLTTAQQPSPIIPAIQHKAILPLIDSSTADSSSCSSSSVSSSSYSGTATTSAAVVIVDEPDSTTTTPQTPPTTPEAMSSPGKSSPSPPLLATQSLLKGVNSMKPSFKTVEAAPPTPPTPPSPPPPPPAPPVAAPSPAVTYALQEDVFIKCNDGRFYLGTIIDQTSDQYLIRFDDQSEQWCEPDKLRKLGGGSSITAGGGGASTTESTNTSPSGPMCVACKRSDIEDVVEICERCGRGYHRGCTVEIVTGSGIWSCKRCAKPMKMQQPVSHKITKPAGICRQLPYHADKLSWDEKHRVNEEQIYCYCGKPGKFDHNMLQCCKCRNWFHTQCMQNFKKKLLRGDMFFVFCCTVCNNGIEFVRRMQIEWVDVLHIALYNLRKHQHQKYHHLLNDIWPFILEQRHQLPICEKWRTLPETALMERLKQTLKDYSDRFVCGREFKRAPAFYALRHSGPPHIPKVFLEPHEELSDELLEKRFKLMLMPEEPDEGANELPKRVPKDVYEFNTDEDDPVETSEDEIPIKQIIEKAKKQAAQKADKHDELPLKPDLADDNANDGDPGKLPAPIPPLLDANSSRKRKAFRLSKRYDNSRNHCDLSSDENSSSSRGTSSLDLIIPPPVNFLGRNNPFLMATPKKASQGRSISVGTGVGVNGIINSIFKLKGTSKEQPRMVRTIKRRLSAKDITIGPNQEVRRRRTRRLTTAIEVISTTTINPIPSHYLPIYAKDLQPPAPPMGKPTHGRLLRQRPQKQSPSQSRRNSTSSTATSSSSNGIGAPGHSMLDLKQSVNKYFGGAMNRIDAGEPFAIRAKRRMGNGQVQYLVEWGGDTATTAIGLLGN
MAPPIT interaction score (E(z); MAPPIT configuration: N-C): 0.709
MAPPIT interaction score (E(z); MAPPIT configuration: N-N): 3.05 (active)

B7: EMC8-9 (protein)
chain: MCDYKVSERAYAKLIFHAAKYPHQAVNGLLLAEKTSKGSQVEIVDAIPLFHQCLYVTPMAEVALMLIDAHAEREGLVIAGYYAAPENFYDNQVDKTPAAKIADKIQENFKNACFVVVDNKLMTLQHDRAAIQVFNCPGDSGARWSKAKFTLSQASDTLEGVSLLLKRGAMRDLVDFDNHLDNPDKNWTNDFLNQPLNDLQKLY
MAPPIT interaction score (EMC2B): -4.28

B8: eIF3f1 (protein)
chain: MSALNLTVRVHPVVLFQVVDAFERRNADSHRVIGTLLGSVDKGVVEVTNCFCVPHKEHDDQVEAELSYALDMYDLNRKVNSNESVVGWWATGNDVTNHSSVIHEYYARECNNPVHLTVDTSLQGGRMGLRAYVCIQLGVPGGKSGCMFTPIPVELTSYEPETFGLKLLQKTVGVSPAHRPKTVPPMLDLAQISEASTKLQSLLDLILKYVDDVIAHKVTPDNAVGRQLLDLIHSVPHMTHEQFTQMFNANVRNLLLVITLSQLIKTQLQLNEKLTFLPTA
MAPPIT interaction score (Eato): 0.224
MAPPIT interaction score (eIF3m; MAPPIT configuration: N-C): 3.45
MAPPIT interaction score (eIF3m; MAPPIT configuration: N-N): 5.78 (active)
MAPPIT interaction score (pnr): -0.504

B9: Membrin (protein)
chain: MESLYHQTNNVVKDIERDFQRLSQLSAQESLDVENGIQLKITQANANCDRLDVLLYKVPPSQRQSSKLRVDQLKYDLRHLQTSLQTARERRQRRMQEISEREQLLNHRFTANSAQPEETRLQLDYELQHHTQLGNAHRGVDDMIASGSGILESLISQRMTLGGAHKRIQAIGSTLGLSNHTMKLIERRLVEDRRIFIGGVVVTLLIIALIIYFLVL
MAPPIT interaction score (Eglp4): 0.261
MAPPIT interaction score (Faf2): 2.2
MAPPIT interaction score (RIC-3): -0.382

B10: mgr (protein)
chain: MTGIMDSVEMPKLPENQKTFAGIPEAVFLEEIDTFMSQPENENCEKVLQRLDEQHGKYRFMACNLEARRRKLKSQIPDLERSLEMVNVLRKEDEERETQFLLSDQVFIKTLVPPTKTVYLWLGASVMLEYPLDEAEALLNQNITSAVGNLKSVEHDQDFLRDQITTTEVNMARVYNWGVKKRQAATKTTATTPS
MAPPIT interaction score (Elal): 0.515

B11: RpS20 (protein)
chain: MAAAPKDIEKPHVGDSASVHRIRITLTSRNVRSLENVCRDLINGAKNQNLRVKGPVRMPTKTLRITTRKTPCGEGSKTWDRFQMRIHKRIIDLHSPSEIVKKITSINIEPGVEVEVTIAN
MAPPIT interaction score (EndoB): 3.62 (active)

B12: cnn (protein)
chain: MNSNRTSSSHNSRNLKILNASFDVPRPPGGGNSPLPSQGRSVRELEEQMSALRKENFNLKLRIYFLEEGQPGARADSSTESLSKQLIDAKIEIATLRKTVDVKMELLKDAARAISHHEELQRKADIDSQAIIDELQEQIHAYQMAESGGQPVENIAKTRKMLRLESEVQRLEEELVNIEARNVAARNELEFMLAERLESLTACEGKIQELAIKNSELVERLEKETASAESSNEAIDSLKVELEACRKENQDLVTSIRTLKHDMKRQVRSMKEAANTMDVQRQSILLLEATIKRKEKSCGSMQKNVLNYEALIAKLNAELETMRQQNVYFRELSENLQQKEVRQLDRGVAIVQPMRMTADAGRFVWQSGTIVAQEPLPLERQSAAATSNVSVSAVRLSSGPPPDQTYPVNGHDRAKYGLLQLFAAKLDWISAVPLALGHLALKIILLAMRLHSCLQNVHIPLRANRDLGAQLADKICELQEAQEKLKERERIHEQACRTIQKLMQKLSSQEKEIKKLNQENEQSANKENDCAKTVISPSSSGRSMSDNEASSQEMSTNLRVRYELKINEQEEKIKQLQTEVKKKTANLQNLVNKELWEKNREVERLTKLLANQQKTLPQISEESAGEADLQQSFTEAEYMRALERNKLLQRKVDVLFQRLADDQQNSAVIGQLRLELQQARTEVETADKWRLECVDVCSVLTNRLEELAGFLNSLLKHKDVLGVLAADRRNAMRKAVDRSLDLSKSLNMTLNITATSLADQSLAQLCNLSEILYTEGDASHKTFNSHEELHAATSMAPTVENLKAENKALKKELEKRRSSEGQRKERRSLPLPSQQFDNQSESEAWSEPDRKVSLARIGLDETSNSLAAPEQAISESESEGRTCATRQDRNRNSERIAQLEEQIAQKDERMLNVQCQMVELDNRYKQEQLRCLDITQQLEQLRAINEALTADLHAIGSHEEERMVELQRQLELKNQQIDQLKLAHSTLTADSQITEMELQALQQQMQEIEQLHADSVETLQSQLQKLKLDAVQQLEEHERLHREALERDWVALTTYQEQAQQLLELQRSLDYHQENEKELKQTLVENELATRALKKQLDESTLQASKAVMERTKAYNDKLQLEKRSEELRLQLEALKEEHQKLLQKRSNSSDVSQSGYTSEEVAVPMGPPSGQATTCKQAAAAVLGQRVNTSSPDLGIESDAGRISSVEVSNAQRAMLKTVEMKTEGSASPKAKSEESTSPDSKSNVATGAATVHDCAKVDLENAELRRKLIRTKRAFEDTYEKLRMANKAKAQVEKDIKNQILKTHNVLRNVRSNMENEL
MAPPIT interaction score (Fatp3): -0.429

B13: Hn (protein)
chain: MYQRQVSFDKPTRVEDSAYIVEGVDIKEARNTCLLFSPKDSSLSSGALANILAIFKKHDINLVHIESRSSLRVPGYEFFVEADGKSGALGKAIEDVKEQCSYFNIISRDYKDNATAVPWFPRRIRDLDRFANQILSYGSELDADHPGFTDPEYRKRRKYFADIAYNYKHGEPLPHVDYTKEEIETWGIIFRNLTKLYKTHACREYNHVFPLLVDNCGFREDNIPQLEDVSNFLRDCTGFTLRPVAGLLSSRDFLAGLAFRVFHSTQYIRHPSKPMYTPEPDVCHELMGHVPLFADPAFAQFSQEIGLASLGAPDDYIEKLSTIFWFTVEYGVCRQEGELKAYGAGLLSSYGELEYCLTDKPQLKDFEPEVTGVTKYPITQFQPLYYVADSFETAKEKTIKFANSIPRPFGVRYNAYTQSVEVLDSKPQISNLMDNINSEFQILQNAVAKLRV
MAPPIT interaction score (Fer1HCH): 0.406
MAPPIT interaction score (mino): 0.808
